Reference: PubChem BioAssay (NCATS)
Where “and” joins values, the source holds several entries; their conditions need not be identical. Equal values may be shown once. Records with an inconclusive call do not appear. A call without a number means that no potency is given here. Calls of active or inactive are those of the source. Unless noted, the call rests on the fitted dose curve; in most records, active means well fitted curve in the direction sought with a large enough effect; inconclusive means small, poorly fitted or top-dose-only effect, or another doubt; inactive means no such curve, though single readings can be large; an effect the other way counts as inactive or inconclusive.

Tests used:
[1] = qHTS to identify inhibitors of the type 1 interferon - major histocompatibility complex class I in skeletal muscle: primary screen against the NCATS Mechanism Interrogation Plate v5.0 (MIPE) Libary (AID 1347411); further: nearly all actives have a fitted effect of over 65% in size; further: potency means the concentration at half of the fitted maximal effect
In short: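 Immortalized human C25cl48 myoblasts with HiBit knocked into endogenous HLA-B*08:01 were stimulated with 4.0 ng/ml IFN-beta and exposed to compounds (11-point 1:3 titration, top 46 uM final) for 24 hrs at 37 C; HiBiT lytic luminescence measured.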

[2] = molecular target: Calcium and integrin-binding protein 1 (Homo sapiens) (UniProt Q99828); experiment: Primary qHTS for Identification of Calcium Integrin Binding Protein 1 (CIB1) Competitor (AID 1508620);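 further: GST tagged CIB1 binding a fluorescein labelled alphaIIb integrin peptide tracer; top concentration of the series differs between compounds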
Sequence of Calcium and integrin-binding protein 1 (Homo sapiens) (Q99828 whole entry, looked up): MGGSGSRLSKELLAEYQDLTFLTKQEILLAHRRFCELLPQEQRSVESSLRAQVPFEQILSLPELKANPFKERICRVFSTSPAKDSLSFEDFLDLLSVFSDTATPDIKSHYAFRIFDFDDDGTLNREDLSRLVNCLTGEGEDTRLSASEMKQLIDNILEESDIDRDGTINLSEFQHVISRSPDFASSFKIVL
In short: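 Fluorescence polarization competition: CIB1-GST (1 uM final) preincubated with compound 15 min at room temperature, then FITC-labeled alphaIIb peptide (100 nM final) added for another 15 min. Polarization read at Ex 480/Em 540.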

[3] = Primary qHTS for small molecule stabilizers of the endoplasmic reticulum resident proteome: Secreted ER Calcium Modulated Protein (SERCaMP) assay (AID 1508630)
In short: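 GLuc-SERCaMP-expressing SH-SY5Y cells, pretreated 16 h with compound, are challenged with thapsigargin to empty ER calcium stores; after 4 h, coelenterazine is added directly to the medium and luminescence is imaged.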

[4] = Primary qHTS for inhibitors of nuclear receptor binding SET domain protein 2 (NSD2) in an isogenic RCH-ACV NSD2 p.E1099K mutant (9B) (AID 1645876); further: nearly all actives have a fitted effect of over 70% in size; further: potency means the concentration at half of the fitted maximal effect
[5] = molecular target: Cytochrome P450 2C9 (Homo sapiens) (UniProt P11712); experiment: Cytochrome P450 family 2 subfamily C member 9 (CYP2C9) small molecule antagonists: luciferase biochemical (cell-free) qHTS assay (AID 1645842; active means well fitted curve in the direction sought with a large enough effect in the repeat runs; an effect the other way counts as inactive or inconclusive; further: nearly all actives have a fitted effect of over 55% in size; further: potency means the concentration at half of the fitted maximal effect)
Sequence of Cytochrome P450 2C9 (Homo sapiens) (P11712 whole entry, looked up): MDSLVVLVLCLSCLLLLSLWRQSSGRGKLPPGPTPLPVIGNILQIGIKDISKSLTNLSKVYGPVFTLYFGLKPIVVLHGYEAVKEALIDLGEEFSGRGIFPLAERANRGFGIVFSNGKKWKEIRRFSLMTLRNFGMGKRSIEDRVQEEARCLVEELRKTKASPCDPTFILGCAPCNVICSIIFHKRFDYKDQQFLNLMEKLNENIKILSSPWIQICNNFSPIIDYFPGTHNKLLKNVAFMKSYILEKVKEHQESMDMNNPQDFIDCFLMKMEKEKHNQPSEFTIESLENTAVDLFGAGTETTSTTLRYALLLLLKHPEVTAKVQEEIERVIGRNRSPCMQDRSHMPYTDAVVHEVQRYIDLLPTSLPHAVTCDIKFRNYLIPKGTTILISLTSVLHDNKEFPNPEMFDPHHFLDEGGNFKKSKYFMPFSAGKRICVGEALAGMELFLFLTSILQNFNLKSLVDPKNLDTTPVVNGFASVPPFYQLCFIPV
In short: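 Luminescence, after 20 min with luciferin detection reagent, reflected CYP2C9 turnover during a 1 h NADPH-driven reaction at 37C. Enzyme-substrate mix contained 0.4% bovine serum albumin and was preincubated with compound 10 min at room temperature.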

[6] = molecular target: Cytochrome P450 2D6 (Homo sapiens) (UniProt P10635); experiment: Cytochrome P450 family 2 subfamily D member 6 (CYP2D6) small molecule antagonists: luciferase biochemical (cell-free) qHTS assay (AID 1645840; active means well fitted curve in the direction sought with a large enough effect in the repeat runs; an effect the other way counts as inactive or inconclusive; further: nearly all actives have a fitted effect of over 55% in size; further: potency means the concentration at half of the fitted maximal effect)
Sequence of Cytochrome P450 2D6 (Homo sapiens) (P10635 whole entry, looked up): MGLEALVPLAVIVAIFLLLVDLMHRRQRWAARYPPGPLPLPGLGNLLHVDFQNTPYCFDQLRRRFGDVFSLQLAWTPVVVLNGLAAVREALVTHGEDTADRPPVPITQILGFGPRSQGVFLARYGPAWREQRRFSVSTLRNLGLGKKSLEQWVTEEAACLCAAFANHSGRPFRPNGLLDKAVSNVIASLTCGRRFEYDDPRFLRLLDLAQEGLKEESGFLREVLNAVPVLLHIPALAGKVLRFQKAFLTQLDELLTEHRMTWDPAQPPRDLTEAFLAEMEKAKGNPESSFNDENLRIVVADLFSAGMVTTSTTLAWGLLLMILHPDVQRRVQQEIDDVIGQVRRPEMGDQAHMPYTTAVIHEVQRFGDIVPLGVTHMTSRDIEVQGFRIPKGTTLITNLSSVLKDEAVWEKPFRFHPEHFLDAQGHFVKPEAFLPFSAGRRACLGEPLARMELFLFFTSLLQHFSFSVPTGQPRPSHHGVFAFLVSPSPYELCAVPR
In short: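 P450-Glo luminescent screen: recombinant CYP2D6 enzyme–proluciferin substrate mix preincubated with compound 10 min at room temperature, then NADPH regeneration added for 1 h at room temperature. Detection reagent added for 20 min; luciferin light read as relative luminescence units.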

Compound | Potency [1] | outcome [2] | Potency [3] | Potency [4] | Potency [5] | Potency [6]
C[C@@H]1CN(CC(=O)Nc2ccc3c(c2)Cc2cccc(-c4cc(=O)cc(N5CCOCC5)o4)c2S3)C[C@H](C)O1 | inactive | inactive | inactive | 5.9 µM (active) |  | 
Cc1ccc(CN2CCNCC2)cc1NC(=O)CNc1ccc(F)c(F)c1 | inactive | inactive | inactive | inactive | inactive | 
COc1ccc2c(c1)CC[C@@H](CN(C)CC(=O)O)[C@H]2c1ccccc1 | inactive | inactive | inactive | inactive | inactive | inactive
Cc1cc(CN2CCN(c3c(Br)cnc4nc(-c5ccc(N6CCN(C)CC6)cc5)[nH]c34)CC2)no1 | 6.58 µM (active) | inactive | inactive | 205 nM (active) and 468 nM (active) | 9.52 µM (active) | 
Nc1nc(-c2nn(Cc3ccccc3F)c3ncccc23)nc(N)c1N1CCOCC1 | inactive | inactive | inactive | inactive |  | 
CN(c1ncccc1CNc1nc(Nc2ccc3c(c2)CC(=O)N3)ncc1C(F)(F)F)S(C)(=O)=O | 4.66 µM (active) | inactive |  | 5.17 µM (active) |  | 
CC(C)(C)c1cc(C(C)(C)C)c(NC(=O)c2c[nH]c3ccccc3c2=O)cc1O | 23.4 µM (active) | inactive | inactive | 14.8 µM (active) |  | 
COc1ccc(F)c(F)c1C(=O)c1cnc(NC2CCN(S(C)(=O)=O)CC2)nc1N | 2.94 µM (active) | inactive |  | 325 nM (active) and 662 nM (active) | 10.7 µM (active) and 19 µM (active) | inactive
COc1cc(-c2nn(C3CCC(N4CCN(C(C)=O)CC4)CC3)c3ncnc(N)c23)ccc1NC(=O)c1cc2ccccc2n1C (configuration not stated) | inactive | inactive |  | 183 nM (active) and 590 nM (active) | 3.01 µM (active) | 
C=CCn1c(=O)c2cnc(Nc3ccc(N4CCN(C)CC4)cc3)nc2n1-c1cccc(C(C)(C)O)n1 | inactive | inactive |  | 290 nM (active) and 372 nM (active) |  | inactive
CC(=O)OCCN1C(=O)c2c(C)nc3ccc(S(=O)(=O)N4CCOCC4)cc3c2C1=O | inactive | inactive | inactive | inactive |  | 
CCCCCCCCCC(=O)N[C@@H](Cc1c[nH]c2ccccc12)C(=O)N[C@H](CC(N)=O)C(=O)N[C@@H](CC(=O)O)C(=O)N[C@@H]1C(=O)NCC(=O)N[C@@H](CCCN)C(=O)N[C@@H](CC(=O)O)C(=O)N[C@H](C)C(=O)N[C@@H](CC(=O)O)C(=O)NCC(=O)N[C@H](CO)C(=O)N[C@@H]([C@@H](C)CC(=O)O)C(=O)N[C@@H](CC(=O)c2ccccc2N)C(=O)O[C@@H]1C | inactive | inactive | inactive | inactive |  | 
N#CCNC(=O)c1ccc(-c2ccnc(Nc3ccc(N4CCOCC4)cc3)n2)cc1 | 11.7 µM (active) | inactive | inactive | 817 nM (active) and 2.63 µM (active) |  | 
Nc1cccc(-c2cc3c(Oc4cccc(O)c4)ncnc3[nH]2)c1 | 13.1 µM (active) | inactive | inactive | 1.15 µM (active) and 1.05 µM (active) |  | 
Nc1ncnc2c1c(-c1cnc3[nH]ccc3c1)nn2C1CCCC1 | 0.829 µM (active) | inactive |  | 365 nM (active) and 417 nM (active) | 0.425 µM (active) | inactive
C[C@@]12O[C@@H](C[C@]1(O)CO)n1c3ccccc3c3c4c(c5c6ccccc6n2c5c31)CNC4=O | 0.739 µM (active) | inactive | inactive | 0.0661 µM (active) |  | 
NC(=O)c1c(OCc2c(F)cc(Br)cc2F)nsc1NC(=O)NCCCCN1CCCC1 | 33 µM (active) | inactive |  | 10.5 µM (active) | 16.9 µM (active) | 10.7 µM (active)
CN1c2cc(O)c(N=NC(N)=O)cc2CC1S(=O)(=O)O (configuration not stated) | inactive | inactive | inactive | inactive |  | 
COc1ccc2c(OCc3nnc4ccc(-c5ccccc5)nn34)ccnc2c1 | inactive | inactive |  | inactive | 0.756 µM (active) | inactive
Cc1ccc(C(N)=O)cc1Nc1nccc(-c2cn(C(C)C)c3cnccc23)n1 | 8.29 µM (active) | inactive | inactive | 3.32 µM (active) |  | 
COc1ccc(OC)c(-c2nnc3ccc(-c4ccc(OC)c(O[C@@H]5CCOC5)c4)nn23)c1 | inactive | inactive |  | 3.72 µM (active) |  | 
Cc1ccc(NC(=O)C2(c3ccc4c(c3)OC(F)(F)O4)CC2)nc1-c1cccc(C(=O)O)c1 | inactive | inactive |  | inactive |  | inactive
COCCn1c2c([n+](Cc3cnccn3)c1C)C(=O)c1ccccc1C2=O | 2.34 µM (active) | inactive |  | 0.0042 µM (active) |  | 
